Source: ChEMBL document CHEMBL3988442, “University of Dundee, Small-Polar-MMV Screening Library” (2021)
For some of these results: Entries with a potency or affinity are not part of this list.

Legend:
Parameters in all cases: scale not given: direction of the effect not stated beside the values
[1] = target: Protein translocase subunit SecA (Escherichia coli (strain K12)) (UniProt P10408); assay: Assay to Identify E. coli SecA ATPase Inhibitors; type: functional; details: 30 µM
[2] = target: T1, Ubiquitin-activating enzyme e1, putative (Leishmania donovani (strain BPK282A1)) (UniProt E9BSI1); assay: Leishmania donovani Ubiquitin Activating Enzyme (LdE1); type: functional; details: 30 µM
T1 sequence (whole entry): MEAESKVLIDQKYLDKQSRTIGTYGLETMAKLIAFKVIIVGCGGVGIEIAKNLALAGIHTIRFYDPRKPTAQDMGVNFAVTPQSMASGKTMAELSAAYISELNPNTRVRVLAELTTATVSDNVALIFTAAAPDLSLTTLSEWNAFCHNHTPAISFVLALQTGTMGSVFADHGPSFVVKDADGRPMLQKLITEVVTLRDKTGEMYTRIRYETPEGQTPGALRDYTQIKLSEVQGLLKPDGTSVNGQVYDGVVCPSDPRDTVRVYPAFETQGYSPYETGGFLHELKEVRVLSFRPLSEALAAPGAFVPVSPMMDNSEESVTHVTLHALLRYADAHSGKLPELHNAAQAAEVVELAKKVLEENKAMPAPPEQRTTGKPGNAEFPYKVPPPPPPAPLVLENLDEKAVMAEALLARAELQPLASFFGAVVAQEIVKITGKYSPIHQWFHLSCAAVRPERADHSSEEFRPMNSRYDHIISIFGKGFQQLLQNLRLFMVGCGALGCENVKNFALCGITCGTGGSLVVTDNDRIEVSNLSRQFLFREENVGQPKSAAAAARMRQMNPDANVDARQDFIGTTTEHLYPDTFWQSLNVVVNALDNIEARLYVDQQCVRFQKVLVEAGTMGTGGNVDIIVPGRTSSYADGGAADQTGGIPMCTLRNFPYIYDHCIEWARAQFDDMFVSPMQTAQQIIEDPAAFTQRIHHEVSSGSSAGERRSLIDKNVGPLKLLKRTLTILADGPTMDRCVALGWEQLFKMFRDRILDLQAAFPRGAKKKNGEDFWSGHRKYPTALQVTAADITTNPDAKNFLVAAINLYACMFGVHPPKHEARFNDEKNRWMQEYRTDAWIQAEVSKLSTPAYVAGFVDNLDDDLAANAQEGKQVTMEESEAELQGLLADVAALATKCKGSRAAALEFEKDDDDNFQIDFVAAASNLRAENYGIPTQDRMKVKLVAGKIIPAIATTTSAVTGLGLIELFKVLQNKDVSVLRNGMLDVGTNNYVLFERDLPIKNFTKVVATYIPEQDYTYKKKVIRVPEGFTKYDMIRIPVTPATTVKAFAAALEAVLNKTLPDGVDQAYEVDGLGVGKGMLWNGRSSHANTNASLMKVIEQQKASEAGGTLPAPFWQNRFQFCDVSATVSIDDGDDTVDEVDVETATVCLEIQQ

[3] = target: AMP-activated protein kinase, AMPK (Homo sapiens) (UniProt P54646+O43741+P54619+Q9UGJ0+Q9Y478+Q13131+Q9UGI9); assay: AMP-dependent Kinase enzyme assay. An in vitro enzyme assay that detects ADP turnover that is directly proportional to AMPK activity. This uses naive AMPK that is activated during the assay with MK-8722; type: functional; details: 30 µM
[4] = target: Sialic acid-binding Ig-like lectin 9 (Homo sapiens) (UniProt Q9Y336); assay: Hs-Siglec9 ALPHAscreen SOP 20170721; details: 10 µM
[5] = system: Trypanosoma cruzi; assay: Trypanosoma cruzi phosphomannomutase and mannose-1-phosphate guanylyltransferase assay; type: functional; details: 10 µM
[6] = target: T2, Arginase-2, mitochondrial (Homo sapiens) (UniProt P78540); assay: in vitro enzyme assay to detect the production of urea directly proportional to the activity of Arginase II; type: functional; details: 33.3 µM; note: in the data most compounds retested in dose-response had high values
T2 sequence (whole entry): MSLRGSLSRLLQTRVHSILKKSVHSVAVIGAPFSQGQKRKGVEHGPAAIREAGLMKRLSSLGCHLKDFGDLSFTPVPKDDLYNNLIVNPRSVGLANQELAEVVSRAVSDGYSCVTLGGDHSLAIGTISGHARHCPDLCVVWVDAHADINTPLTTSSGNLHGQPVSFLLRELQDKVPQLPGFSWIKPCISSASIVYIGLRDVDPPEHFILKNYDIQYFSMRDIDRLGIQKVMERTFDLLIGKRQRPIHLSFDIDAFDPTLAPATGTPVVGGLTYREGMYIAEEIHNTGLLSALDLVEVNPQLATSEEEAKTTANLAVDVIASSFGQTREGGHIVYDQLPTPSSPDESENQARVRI

[7] = target: T3, Proteasome subunit beta (Trypanosoma cruzi) (UniProt O96673); assay: Trypanosoma cruzi proteasome chymotrypsin-like activity (TcProtChymo) assay.; note: in the data most compounds retested in dose-response had high values; type: functional; details: 9.37 µM
T3 sequence (whole entry): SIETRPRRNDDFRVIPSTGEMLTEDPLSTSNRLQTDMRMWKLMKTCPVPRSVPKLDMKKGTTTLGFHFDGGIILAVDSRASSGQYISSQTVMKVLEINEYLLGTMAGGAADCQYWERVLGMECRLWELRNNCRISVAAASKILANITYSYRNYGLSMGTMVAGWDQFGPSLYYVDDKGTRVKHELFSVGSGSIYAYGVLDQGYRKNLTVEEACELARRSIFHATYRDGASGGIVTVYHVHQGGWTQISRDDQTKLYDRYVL

[8] = species on record: Homo sapiens; assay: To identify inhibition of the IFN signalling (Jak-Stat) pathway via expression of an eGFP reporter gene under the control of an IFN-stimulated response element (ISRE) containing MxA promoter.; type: functional; details: 30 µM
[9] = target: T4, Tyrosyl-tRNA synthetase, putative (Trypanosoma cruzi (strain CL Brener)) (UniProt Q4DSP6); assay: Trypanosoma cruzi tyrosyl tRNA synthetase (TcYRS) _High Tyrosine SOP; type: functional; details: 30 µM; note: in the data most compounds retested in dose-response had high values
T4 sequence (whole entry): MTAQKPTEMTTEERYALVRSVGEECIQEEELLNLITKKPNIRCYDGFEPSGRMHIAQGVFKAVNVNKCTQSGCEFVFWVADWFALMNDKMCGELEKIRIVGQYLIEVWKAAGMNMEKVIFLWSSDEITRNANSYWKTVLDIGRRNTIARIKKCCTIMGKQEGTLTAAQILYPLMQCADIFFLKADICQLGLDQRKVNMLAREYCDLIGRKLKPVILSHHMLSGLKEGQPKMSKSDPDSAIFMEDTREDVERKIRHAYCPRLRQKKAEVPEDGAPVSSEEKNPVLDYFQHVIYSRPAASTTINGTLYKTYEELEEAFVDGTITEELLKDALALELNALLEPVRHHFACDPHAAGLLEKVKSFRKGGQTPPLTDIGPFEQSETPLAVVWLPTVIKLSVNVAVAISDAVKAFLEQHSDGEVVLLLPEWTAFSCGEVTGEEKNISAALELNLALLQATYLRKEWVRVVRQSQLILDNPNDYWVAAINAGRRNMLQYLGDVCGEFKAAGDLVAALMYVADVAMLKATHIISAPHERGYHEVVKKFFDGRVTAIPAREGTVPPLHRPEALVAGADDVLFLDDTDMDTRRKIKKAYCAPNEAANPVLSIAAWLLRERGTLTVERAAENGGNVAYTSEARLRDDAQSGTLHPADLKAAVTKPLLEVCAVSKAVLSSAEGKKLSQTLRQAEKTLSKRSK

[10] = target: T4, Tyrosyl-tRNA synthetase, putative (Trypanosoma cruzi (strain CL Brener)); assay: Trypanosoma cruzi tyrosyl tRNA synthetase (TcYRS) SOP; type: functional; details: 30 µM
[11] = target: Chromo domain-containing protein 1 (Saccharomyces cerevisiae (strain ATCC 204508 / S288c) (Baker's yeast)) (UniProt P32657); assay: ScCHD-1 Enzyme Inhibition Assay; type: functional; details: 30 µM; note: in the data most compounds retested in dose-response had high values
Chain of Chromo domain-containing protein 1 (Saccharomyces cerevisiae (strain ATCC 204508 / S288c) (Baker's yeast)) (P32657 whole entry, the tested form may be a part): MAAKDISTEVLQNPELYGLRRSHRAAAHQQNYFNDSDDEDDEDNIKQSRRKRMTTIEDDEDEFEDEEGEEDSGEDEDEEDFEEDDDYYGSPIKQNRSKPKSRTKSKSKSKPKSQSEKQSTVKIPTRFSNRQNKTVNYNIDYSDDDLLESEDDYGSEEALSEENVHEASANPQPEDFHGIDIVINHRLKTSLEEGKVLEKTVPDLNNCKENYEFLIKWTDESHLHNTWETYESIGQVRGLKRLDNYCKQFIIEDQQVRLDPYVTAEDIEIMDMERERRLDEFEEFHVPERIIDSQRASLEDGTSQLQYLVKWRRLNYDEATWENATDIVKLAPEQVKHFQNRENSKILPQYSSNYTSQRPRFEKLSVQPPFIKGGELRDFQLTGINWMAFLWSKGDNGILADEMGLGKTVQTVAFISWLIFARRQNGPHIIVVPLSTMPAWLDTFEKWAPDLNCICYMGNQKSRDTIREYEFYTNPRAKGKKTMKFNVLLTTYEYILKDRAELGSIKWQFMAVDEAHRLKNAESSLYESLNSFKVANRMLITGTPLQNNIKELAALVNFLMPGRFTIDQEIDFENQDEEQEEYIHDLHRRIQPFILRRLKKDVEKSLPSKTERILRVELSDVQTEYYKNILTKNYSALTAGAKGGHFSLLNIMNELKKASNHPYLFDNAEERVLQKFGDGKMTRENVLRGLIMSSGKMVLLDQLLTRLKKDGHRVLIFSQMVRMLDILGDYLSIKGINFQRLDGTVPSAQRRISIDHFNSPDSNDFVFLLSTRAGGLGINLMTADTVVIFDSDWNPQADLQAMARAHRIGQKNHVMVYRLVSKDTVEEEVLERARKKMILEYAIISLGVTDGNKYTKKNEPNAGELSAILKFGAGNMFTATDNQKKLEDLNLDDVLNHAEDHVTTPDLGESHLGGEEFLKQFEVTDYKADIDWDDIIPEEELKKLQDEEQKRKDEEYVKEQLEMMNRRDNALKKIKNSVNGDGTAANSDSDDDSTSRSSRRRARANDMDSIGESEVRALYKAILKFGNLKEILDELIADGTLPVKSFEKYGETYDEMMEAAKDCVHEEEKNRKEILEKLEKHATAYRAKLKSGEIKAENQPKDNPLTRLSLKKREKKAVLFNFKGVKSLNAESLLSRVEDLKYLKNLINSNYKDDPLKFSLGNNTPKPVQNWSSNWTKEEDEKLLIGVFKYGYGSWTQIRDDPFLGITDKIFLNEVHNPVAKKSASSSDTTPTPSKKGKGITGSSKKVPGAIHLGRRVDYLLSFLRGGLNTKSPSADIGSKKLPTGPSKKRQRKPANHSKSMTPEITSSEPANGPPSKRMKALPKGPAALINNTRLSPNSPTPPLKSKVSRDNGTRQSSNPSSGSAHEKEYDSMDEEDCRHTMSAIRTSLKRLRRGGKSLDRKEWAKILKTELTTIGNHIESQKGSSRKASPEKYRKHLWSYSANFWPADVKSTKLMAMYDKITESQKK

Chain of Sialic acid-binding Ig-like lectin 9 (Homo sapiens) (Q9Y336 whole entry): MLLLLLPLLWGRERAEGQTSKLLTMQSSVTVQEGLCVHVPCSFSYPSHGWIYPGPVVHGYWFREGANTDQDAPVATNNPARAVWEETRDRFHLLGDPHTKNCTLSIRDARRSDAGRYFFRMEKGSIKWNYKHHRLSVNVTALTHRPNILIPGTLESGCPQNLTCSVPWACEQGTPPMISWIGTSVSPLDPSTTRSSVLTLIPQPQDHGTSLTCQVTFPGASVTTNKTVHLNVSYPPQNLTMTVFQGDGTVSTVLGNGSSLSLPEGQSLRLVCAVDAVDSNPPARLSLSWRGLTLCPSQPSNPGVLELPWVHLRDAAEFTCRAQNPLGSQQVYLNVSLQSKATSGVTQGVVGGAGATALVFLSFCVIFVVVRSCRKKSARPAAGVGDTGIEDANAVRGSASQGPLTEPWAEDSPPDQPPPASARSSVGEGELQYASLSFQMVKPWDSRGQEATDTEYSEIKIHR
Chain of Protein translocase subunit SecA (Escherichia coli (strain K12)) (P10408 whole entry): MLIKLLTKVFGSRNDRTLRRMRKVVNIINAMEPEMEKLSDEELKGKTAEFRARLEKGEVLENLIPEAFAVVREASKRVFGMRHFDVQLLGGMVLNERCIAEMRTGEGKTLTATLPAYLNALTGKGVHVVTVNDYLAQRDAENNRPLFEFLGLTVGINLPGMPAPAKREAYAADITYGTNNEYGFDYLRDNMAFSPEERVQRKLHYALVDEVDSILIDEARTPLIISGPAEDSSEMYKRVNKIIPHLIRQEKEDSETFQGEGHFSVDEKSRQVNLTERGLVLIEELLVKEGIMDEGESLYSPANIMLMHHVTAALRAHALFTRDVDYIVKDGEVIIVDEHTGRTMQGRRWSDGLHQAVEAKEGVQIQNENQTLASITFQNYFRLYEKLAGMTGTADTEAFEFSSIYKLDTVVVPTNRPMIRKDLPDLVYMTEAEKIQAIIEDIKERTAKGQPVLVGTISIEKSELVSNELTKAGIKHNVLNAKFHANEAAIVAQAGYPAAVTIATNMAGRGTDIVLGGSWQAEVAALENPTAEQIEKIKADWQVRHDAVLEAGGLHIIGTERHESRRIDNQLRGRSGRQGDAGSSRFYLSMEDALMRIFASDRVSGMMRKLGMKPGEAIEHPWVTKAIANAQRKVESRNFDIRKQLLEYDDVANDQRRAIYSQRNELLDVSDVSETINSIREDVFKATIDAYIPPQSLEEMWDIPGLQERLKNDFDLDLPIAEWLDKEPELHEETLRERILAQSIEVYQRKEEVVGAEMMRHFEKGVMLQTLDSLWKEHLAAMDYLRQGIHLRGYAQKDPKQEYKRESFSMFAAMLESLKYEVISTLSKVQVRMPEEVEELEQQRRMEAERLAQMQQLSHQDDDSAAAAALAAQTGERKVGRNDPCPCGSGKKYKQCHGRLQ

Row | Structure (SMILES) | Percent Effect [1] [%] | Percent Effect [2] [%] | Percent Effect [3] [%] | Percent Effect [4] [%] | Percent Effect [5] [%] | Percent Effect [6] [%] | Percent Effect [7] [%] | Percent Effect [8] [%] | Percent Effect [9] [%] | Percent Effect [10] [%] | Percent Effect [11] [%]
1 | O=C(Cc1cccc(F)c1)NCCNCc1ccco1 | -9.13 | 2.6 | 7.05 | -0.647 | -3.37 | -2.13 | 7.09 | 34.8 | 3.88 | 2.44 | -7.92
2 | Cn1ccnc1CN1CCC2(CC1)CC(Oc1cccnc1)C2 | -2.04 | 8 | 4.85 | 10.2 | -1.35 | -23.8 | 1.88 | 6.63 | 10.4 | 22.5 | -6.08
3 | CCOC(=O)NC(CNC(=O)c1ncccn1)CC(C)C (stereo not given) | -3.7 | 8.11 | -1.89 | 31.5 | 5.96 | 13.7 | 11.8 | -4.96 | 4.3 | 13.6 | -6.28
4 | Cc1csc(C2CCCN(C(=O)c3ccc(=O)n(C)n3)C2)n1 (stereo not given) | -1.5 | 0 | -1.05 | -7.99 | -4.2 | 2.23 | 1.97 | -5.09 | -1.07 | -1.24 | -2.21
5 | Cn1ccc(C(=O)N2CCCC(Cc3cccc4ncccc34)C2)n1 (stereo not given) | -7.55 | 14.9 | -6.32 | 5 | 4.74 | -4.41 | 7.33 | 49.9 | 3.23 | -6.49 | -12
6 | COc1cccc(CNCc2nnc3n2CC(C(F)(F)F)CC3)c1 (stereo not given) | 0.608 | -2.7 | -0.757 | 8.38 | 1.27 | 45.4 | 5.92 | 9.33 | 6.45 | 16.1 | -13
7 | O=C(NCc1cccnc1)C1=NOC2(CCN(S(=O)(=O)C3CC3)C2)C1 (stereo not given) | -5.43 | 13.3 | -3.17 | -2.3 | 4.25 | -41.4 | 5.81 | -3.44 | -3.12 | 2.5 | -6.85
8 | CNC(=O)[C@H]1C[C@H]2OCC[C@H]2N(Cc2ccc(C)o2)C1 | -0.274 | 7.79 | 4.6 | 0.238 | -6.02 | -4.52 | 9.57 | 7.69 | 1.06 | 8.97 | -6.31
9 | CC(NC(=O)COc1ccc(F)cc1)c1nnc2n1CCCCC2 (stereo not given) | -3.7 | 16.2 | -13.2 | 13.2 | 5.19 | -8.02 | 0.36 | 0.906 | 4.43 | 18.5 | -14.6
10 | C=Cc1ccc(C(=O)N2CCCC(Nc3ccc(OC)cc3)C2)cc1 (stereo not given) | -0.54 | 8.11 | 29 | 18.1 | 5.41 | -1.43 | 3.28 | 12.3 | 10.1 | 19.5 | -8.46
11 | O=C(c1ccsc1)N1CCOC2(CCN(Cc3cccnc3)CC2)C1 | -1.61 | -2.67 | 3.67 | 7.65 | 0.579 | -3.4 | 8.38 | -17 | 3.12 | 5 | -6.25
12 | O=C(c1ccco1)N1CCCC(c2cc(C(F)F)n3ncnc3n2)C1 (stereo not given) | -1.42 | 4.05 | 9.33 | 28.2 | -8.5 | 3.02 | 3.9 | 7.52 | 0 | 3.9 | 3.66
13 | COCCn1cc2c(n1)C(CNCc1ccco1)OCC2 (stereo not given) | -7.4 | -2.7 | 0.854 | 9.04 | -0.781 | 0.833 | 18 | 13.2 | 3.96 | -3.66 | -1.08
14 | Cc1cc2n(n1)CC(CNCc1cnn(-c3ccccc3)c1)CN2 (stereo not given) | 2.28 | 5.26 | -10.4 | 1.3 | 2.26 | 4.21 | 13.9 | 15.7 | 12.2 | 12.2 | -7.16
15 | Cc1cc(C)nc(CCNC(=O)[C@H]2CNC[C@@H](C(=O)N3CCCC3)C2)n1 | -5 | 0 | 2.23 | -0.778 | -8.33 | -5.59 | 5.91 | 29.4 | 2.08 | 3.7 | -3.88
16 | O=C(CCc1ccsc1)N1CCC(Cc2ccc(CO)cc2)C1 (stereo not given) | 2.19 | 4.17 | -0.478 | -3.78 | -6.9 | 3.53 | 12.5 | -1.24 | 3.16 | 7.69 | -1.32
17 | CC1CCN(Cc2cnc(S(=O)(=O)CC3CC3)n2CC2CCCO2)CC1 (stereo not given) | -4.08 | -4.17 | 9.77 | 0.164 | -3.21 | -2.65 | 0.877 | 4.06 | -1.05 | -7.69 | 5.99
18 | OCCn1nccc1C1CCN(CCCOc2ccc(F)cc2)CC1 | -5.89 | 0 | -3.35 | 3.53 | -0.28 | -2.88 | -3.64 | -5.47 | 9.36 | 16.1 | -0.509
19 | CC(=O)N1CCC(C(=O)NCCN2CCC(C)CC2)CC1 | -1.98 | 9.72 | 11.4 | -1.43 | -3.6 | 4.86 | 18.1 | -2.5 | 4.21 | 5.13 | -3.45
20 | CC(=O)N(Cc1noc(C)n1)C1CCN(Cc2ccon2)C1 (stereo not given) | -2.71 | 21.5 | -1.98 | -4.08 | 1.13 | -3.66 | 22.3 | 10.2 | 3.12 | 15.2 | 52.1
